These results are taken from PubChem BioAssay AID2284354 (EPA ToxCast).

Inconclusive results are not listed. The source made the active and inactive calls. How the source made its calls: active means hit-call score of the fitted dose curve at least 0.9, where 1 is the maximum; inconclusive means response in the unintended direction; inactive means score below 0.9.

human Retinoid X Receptor beta (RXRb), RXRB (gene 6257), sequence (P28702 whole entry, looked up): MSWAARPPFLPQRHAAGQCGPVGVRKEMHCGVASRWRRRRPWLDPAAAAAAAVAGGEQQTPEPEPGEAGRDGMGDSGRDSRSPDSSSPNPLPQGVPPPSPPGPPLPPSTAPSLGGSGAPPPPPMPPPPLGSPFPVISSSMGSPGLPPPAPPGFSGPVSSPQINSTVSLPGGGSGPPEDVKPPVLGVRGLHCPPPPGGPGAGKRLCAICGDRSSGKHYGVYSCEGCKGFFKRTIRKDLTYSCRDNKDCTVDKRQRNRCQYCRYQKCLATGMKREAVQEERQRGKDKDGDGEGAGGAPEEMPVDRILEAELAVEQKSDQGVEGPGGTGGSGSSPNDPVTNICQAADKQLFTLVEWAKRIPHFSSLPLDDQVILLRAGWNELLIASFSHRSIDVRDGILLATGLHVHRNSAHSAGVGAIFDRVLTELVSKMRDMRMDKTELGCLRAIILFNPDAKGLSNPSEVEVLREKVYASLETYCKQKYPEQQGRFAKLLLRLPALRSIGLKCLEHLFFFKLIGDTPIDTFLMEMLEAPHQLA

The target of this test is human Retinoid X Receptor beta (RXRb), RXRB (gene 6257) (UniProt P28702). The experiment in a line: ATG_hRXRb_EcoTox2: Attagene TRANS-FACTORIAL EcoTox-2 HepG2 Assay for human Retinoid X Receptor beta (RXRb). How it is done:
ATG_EcoTox2 is a cell-based, multiplexed assay created by modifying the existing Attagene TRANS-FACTORIAL system to include a panel of nuclear receptors from some or all the following species: human (Homo sapiens), african clawed frog (Xenopus laevis), rainbow trout (Oncorhynchus mykiss), japanese medaka (Oryzias latipes), and zebrafish (Danio rerio). The ECOTOX2-FACTORIAL format uses HepG2, a human liver cell line, with measurements taken at 24 hours after chemical dosing in a 24-well plate. ATG_hRXRb_EcoTox2 is one of 29 assay components calculated in the ATG_EcoTox2 assay. It is designed to make measurements of mRNA induction, a form of inducible reporter, as detected with fluorescence intensity signals by Reverse transcription polymerase chain reaction (RT-PCR) and Capillary electrophoresis technology.The assay endpoint ATG_hRXRb_EcoTox2 was analyzed in the positive analysis fitting direction relative to DMSO as the negative control and baseline of activity. Using a type of inducible reporter, measures of mRNA for gain-of-signal activity can be used to understand the reporter gene at the transcription factor-level as they relate to the gene RXRb. Furthermore, this assay endpoint can be referred to as a primary readout, because this assay has produced multiple assay endpoints where this one serves a reporter gene function. To generalize the intended target to other relatable targets, this assay endpoint is annotated to the nuclear receptor intended target family, where the subfamily is non-steroidal.
Human liver HepG2 cells are transiently transfected with multiple reporter transcription units (MRTUs) in 6-well plates using FuGene 6 reagent (Roche; 3 ml FuGene/1 mg DNA). The MRTU constructs are regulated by a cis-regulating element (promoter). Each RTU expresses a GAL4-UAS that regulates the transcription of a nearby target reporter gene sequence. A major difference between the CIS and TRANS system is that in CIS activities of endogenous TFs are measured, whereas the TRANS assay evaluates changes in activities of exogenous, chimeric NR-Gal4 proteins. […] At the end of 24 hour incubation, total RNA was isolated using TriZol reagent (Invitrogen). The isolated RNA is then reverse-transcribed using oligo(dT) primer and Mo-MLV reverse transcriptase (Invitrogen) with DNAse I (Ambion) treatment for 30 min. The one-tenth of the produced cDNA was amplified by PCR using Taq DNA polymerase (Invitrogen) and two reporter sequence-specific primers. […] The fragments were purified using Qiaquick PCR columns (Qiagen), analyzed on an ABI 3130xL genetic analyzer (Applied Biosystems) with peak positions identified by using a set of X-rhodamine (ROX)-labeled MapMarker1000 molecular weight standards (BioVentures). […]
Regarding `O=S(=O)(O)C(F)(F)C(F)(F)C(F)(F)C(F)(F)C(F)(F)C(F)(F)F`, the call was inactive.

One may read the AC50 as the concentration at which the activity in the assay is half-maximal. `O=C(O)C(F)(F)C(F)(F)C(F)(F)C(F)(F)C(F)(F)C(F)(F)C(F)(F)F`: the AC50 is 29 µM (active).

`CCCCOCN(C(=O)CCl)c1c(CC)cccc1CC`: the AC50 is 36.6 µM (active).

Take `[Cl][Sn]([c]1ccccc1)([c]1ccccc1)[c]1ccccc1`: the AC50 was 0.041 µM (active).
